Reference: PubChem BioAssay (Tox21)
Inconclusive results are not listed. The source made the active and inactive calls. Unless noted, the call rests on the fitted dose curve; in most records, active means well fitted curve in the direction sought with a large enough effect in the repeat runs; inconclusive means weak or mixed curves; inactive means no such curve, though single readings can be large; an effect the other way counts as inactive or inconclusive.

What was measured:
[1] = biological target: Thyrotropin receptor (Homo sapiens) (UniProt P16473); experiment: qHTS assay to identify small molecule agonists of the thyroid stimulating hormone receptor (TSHR) signaling pathway (AID 1224843; calls by dose curve; further: nearly all actives have a fitted effect of over 45% in size)
Chain of Thyrotropin receptor (Homo sapiens) (P16473 whole entry, looked up): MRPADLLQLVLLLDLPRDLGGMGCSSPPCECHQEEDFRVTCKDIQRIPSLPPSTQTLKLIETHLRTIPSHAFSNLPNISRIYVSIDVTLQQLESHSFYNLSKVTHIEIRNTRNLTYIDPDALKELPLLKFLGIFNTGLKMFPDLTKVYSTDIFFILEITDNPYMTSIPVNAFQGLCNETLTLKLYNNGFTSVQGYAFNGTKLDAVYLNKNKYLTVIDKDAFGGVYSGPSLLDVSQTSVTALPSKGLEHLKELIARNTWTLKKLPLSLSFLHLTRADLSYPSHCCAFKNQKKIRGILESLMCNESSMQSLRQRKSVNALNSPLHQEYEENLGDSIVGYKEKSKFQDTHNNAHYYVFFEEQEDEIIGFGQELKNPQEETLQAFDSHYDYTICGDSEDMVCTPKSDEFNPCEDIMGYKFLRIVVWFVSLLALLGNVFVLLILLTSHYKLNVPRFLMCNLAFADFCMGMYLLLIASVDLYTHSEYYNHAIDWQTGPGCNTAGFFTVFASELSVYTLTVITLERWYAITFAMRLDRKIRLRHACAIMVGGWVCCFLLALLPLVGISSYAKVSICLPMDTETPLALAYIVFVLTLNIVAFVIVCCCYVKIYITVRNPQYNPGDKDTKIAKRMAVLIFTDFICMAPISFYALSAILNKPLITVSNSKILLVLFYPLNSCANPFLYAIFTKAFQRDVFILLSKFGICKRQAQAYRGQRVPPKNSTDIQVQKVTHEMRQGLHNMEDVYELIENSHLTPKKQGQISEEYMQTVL
In short: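 HEK293/TSHR, 800 cells/well; cpd 30 min RT; add cAMP-d2 + anti-cAMP-cryptate, 1 h RT; fluorescence read on plate reader. 15-pt titration, n=3.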

[2] = qHTS assay to identify small molecule agonists of the hypoxia (HIF-1) signaling pathway - cell viability counter screen (AID 1224844; calls by dose curve; further: nearly all actives have a fitted effect of over 50% in size)
In short: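 HRE-bla ME-180; 0.5% dFBS; cpd 17 h, 37C, 5% CO2; CellTiter-Glo lum., 30 min RT, post-FRET read, same wells.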

[3] = qHTS assay to identify small molecule agonists of H2AX - cell viability counter screen (AID 1224847; calls by dose curve; further: top concentration of the series differs between compounds; nearly all actives have a fitted effect of over 30% in size)
In short: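 Viability of CHO-K1 (wild type) cells after 3 hr compound exposure was measured by CellTiter-Glo luminescence.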

[4] = qHTS assay to identify small molecule antagonists of the estrogen related receptor (ERR) signaling pathway from Tox21 library (AID 1224848); further: nearly all actives have a fitted effect of over 50% in size
In short: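 Compounds dissolved in DMSO are pin-transferred onto ERR reporter cells (2,000 per well) that have settled for 6 h at 37 C. Plates then incubate 18 h at 37 C before ONE-Glo luciferase reagent and a luminescence read 30 min later.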

[5] = qHTS assay to identify small molecule agonists of the estrogen related receptor (ERR) signaling pathway from Tox21 library (AID 1224849; calls by dose curve; further: nearly all actives have a fitted effect of over 15% in size); conditions: ERR reporter cell line, ONE-Glo luciferase, 18 h; at 92.4 µM (top of the series) unless noted
In short: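 Tox21 compounds tested for ERR agonism in an NTP reporter cell line: 18 h treatment at 37 C, then ONE-Glo luminescence.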

[6] = qHTS RealTime-Glo MT Cell Viability Assay in HepG2 cells - 24 hour (AID 1224867); further: nearly all actives have a fitted effect of over 50% in size
In short: (§1)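 HepG2 cells (600/well) were dispensed with RealTime-Glo reagents, incubated 5 h at 37 °C, then treated with compounds in DMSO for up to 40 h. Nonlytic NanoLuc luminescence reflecting viable cells was read at each stated time point.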

[7] = qHTS RealTime-Glo MT Cell Viability Assay in HEK293 cells - 32 hour (AID 1224868); further: top concentration of the series differs between compounds; nearly all actives have a fitted effect of over 50% in size
In short: (§2)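 HEK293 cells seeded with NanoLuc/prosubstrate reagent, rested 5 h at 37 C, then dosed and kept at 37 C up to 40 h. Nonlytic real-time luminescence from viable cells read at 0, 8, 16, 24, 32 and 40 h.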

[8] = A CellTox Green Cytotoxicity Assay to monitor cytotoxicity in HEK293 cells - 0 hour (AID 1224869); further: nearly all actives have a fitted effect of over 50% in size
In short: (§3)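 Tox21 screen in HEK293: membrane-impermeant cyanine dye fluoresces on binding dead-cell DNA; compound pinned 5 h post-seeding, plates held at 37 C, signal read repeatedly through 40 h.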

[9] = qHTS RealTime-Glo MT Cell Viability Assay in HepG2 cells - 40 hour (AID 1224870); further: nearly all actives have a fitted effect of over 50% in size
In short: (§4)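 HepG2 cells (600/well) mixed with RealTime-Glo MT reagent, settled 5 h at 37 C/5% CO2 before compound addition. Nonlytic NanoLuc luminescence from viable-cell prosubstrate reduction read repeatedly during 40 h treatment at 37 C.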

[10] = A CellTox Green Cytotoxicity Assay to monitor cytotoxicity in HEK293 cells - 40 hour (AID 1224871); further: nearly all actives have a fitted effect of over 45% in size
In short: as §3

[11] = qHTS RealTime-Glo MT Cell Viability Assay in HEK293 cells - 16 hour (AID 1224872)
In short: as §2

[12] = qHTS RealTime-Glo MT Cell Viability Assay in HepG2 cells - 8 hour (AID 1224873); further: nearly all actives have a fitted effect of over 55% in size
In short: as §4

[13] = qHTS RealTime-Glo MT Cell Viability Assay in HEK293 cells - 40 hour (AID 1224874); conditions: RealTime-Glo luminescence; max response: hits give low values; further: nearly all actives have a fitted effect of over 50% in size
In short: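 HEK293 + NanoLuc + prosubstrate, 600 cells/well; 5 h, 37 C/5% CO2; compound 23 nL in DMSO by pintool; 37 C; luminescence read at 0, 8, 16, 24, 32 and 40 h time points.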

[14] = A CellTox Green Cytotoxicity Assay to monitor cytotoxicity in HEK293 cells - 24 hour (AID 1224875); further: nearly all actives have a fitted effect of over 45% in size
In short: as §3

[15] = A CellTox Green Cytotoxicity Assay to monitor cytotoxicity in HepG2 cells - 16 hour (AID 1224876); further: nearly all actives have a fitted effect of over 45% in size
In short: (§5)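 Measurements at 0, 8, 16, 24, 32 and 40 h of treatment captured CellTox Green fluorescence in HepG2 cells that had been co-plated with reagent and preincubated 5 h at 37 C/5% CO2.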

[16] = qHTS RealTime-Glo MT Cell Viability Assay in HepG2 cells - 32 hour (AID 1224877); further: nearly all actives have a fitted effect of over 55% in size
In short: as §1

[17] = A CellTox Green Cytotoxicity Assay to monitor cytotoxicity in HepG2 cells - 40 hour (AID 1224879); further: nearly all actives have a fitted effect of over 40% in size
In short: as §5

[18] = qHTS assay to identify small molecule agonists of H2AX (AID 1224845; active means well fitted activation curve with a large enough effect in the signal ratio in the repeat runs, not every such curve was filed as active; the % refers to the signal ratio)
In short: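 Wild-type CHO-K1 cells, plated overnight, exposed 3hr at 37C to 15 concentrations (0.76% DMSO final). Lysed, then HTRF anti-pH2AX (S139) cryptate and anti-H2AX-d2 antibodies, 24 hr room temperature; 665/620 nm emission read.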

[19] = A CellTox Green Cytotoxicity Assay to monitor cytotoxicity in HepG2 cells - 24 hour (AID 1224878); further: nearly all actives have a fitted effect of over 45% in size
In short: as §5

[20] = qHTS assay to identify small molecule agonists of the hypoxia (HIF-1) signaling pathway (AID 1224846; active means well fitted activation curve with a large enough effect in the signal ratio in the repeat runs, not every such curve was filed as active; the % refers to the signal ratio)
In short: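 Reporter induction in HRE-bla ME-180 cells is taken as agonism: cells sit 5 hrs after plating, receive compounds or DMSO only, incubate 17 hrs at 37C under 5% CO2, and are loaded with CCF4-AM for beta-lactamase FRET measurement.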
On the % scale 0 is the no-effect control and ±100 the full control effect.

NC/C=C/C(=O)O
inactive: Potency [1] | Potency [2] | Potency [3] | Potency [4] | activity change, positive = activation [5] 6.36% [at 42.5 µM] | Potency [6] | Potency [7] | Potency [8] | Potency [9] | Potency [10] | Potency [11] | outcome [12] | max response [13] 2.11% | Potency [14] | Potency [15] | Potency [16] | Potency [17]

NC(=O)NS(=O)(=O)c1ccc(Cl)cc1
inactive: Potency [1] | Potency [2] | Potency [18] | Potency [3] | Potency [6] | Potency [7] | Potency [8] | Potency [10] | Potency [11] | outcome [12] | max response [13] 0.44% | Potency [14] | Potency [15] | Potency [16] | Potency [19] | Potency [17]

O=S(=O)(O)C(F)(F)F
inactive: Potency [1] | Potency [2] | outcome [20] | Potency [3] | Potency [4] | activity change, positive = activation [5] 4.04% | Potency [6] | Potency [7] | Potency [8] | Potency [10] | Potency [11] | outcome [12] | max response [13] 7.92% | Potency [14] | Potency [15] | Potency [16] | Potency [19] | Potency [17]

CCCc1c2oc(C(=O)O)cc(=O)c2cc2c(=O)cc(C(=O)O)n(CC)c12
inactive: Potency [1] | Potency [2] | outcome [20] | Potency [3] | Potency [4] | activity change, positive = activation [5] 1.31% [at 42.5 µM] | Potency [6] | Potency [7] | Potency [9] | Potency [11] | outcome [12] | max response [13] 1.42% | Potency [15] | Potency [16] | Potency [19] | Potency [17]

CCCCNc1cc(C(=O)O)cc(S(N)(=O)=O)c1Oc1ccccc1
inactive: Potency [1] | Potency [2] | outcome [20] | Potency [3] | Potency [6] | Potency [7] | Potency [8] | Potency [9] | Potency [11] | outcome [12] | max response [13] 0.323% | Potency [14] | Potency [16] | Potency [19] | Potency [17]

CC1CN(c2ccccc2)NC1=O (configuration not stated)
inactive: Potency [1] | Potency [2] | outcome [20] | Potency [3] | Potency [6] | Potency [7] | Potency [9] | Potency [11] | outcome [12] | max response [13] -13.5% | Potency [14] | Potency [15] | Potency [16] | Potency [19] | Potency [17]

C=CCc1cc(OC)c(O)c(C(=O)NCCO)c1
inactive: Potency [1] | Potency [2] | Potency [18] | Potency [3] | Potency [6] | Potency [7] | Potency [8] | Potency [9] | Potency [10] | Potency [11] | outcome [12] | max response [13] 15.9% | Potency [14] | Potency [15] | Potency [16] | Potency [17]

OCC(CBr)(CBr)CBr
inactive: Potency [1] | Potency [2] | outcome [20] | Potency [3] | Potency [6] | Potency [8] | Potency [9] | Potency [10] | Potency [11] | outcome [12] | Potency [14] | Potency [15] | Potency [16] | Potency [17]
